For assay [1], the system named is RAW-Dual. The experiment in a line: NF-kB SEAP reporter activity, fold change vs agonist alone; cytotoxicity flag (confluency mask): not cytotoxic; higher = enhanced NF-kB activity. The essentials:
(§1)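 Supernatant from RAW-Dual macrophages was read after 20 hours for IRF by QuantiLuc luminescence and for NF-κB by QuantiBlue absorbance at 620 nm. The cells (50,000 cells/well in DMEM, 384-well plates, 37 °C, 5% CO2) had received 50 nL of library stock by pin tool and, 1 h later, a PRR agonist. Reporter activity is expressed relative to agonist-alone wells as fold change, and wells were flagged cytotoxic if IncuCyte confluency was under 70% of agonist controls in both mask sets.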

Assay [2] deals with RAW-Dual. Briefly: NF-kB SEAP reporter activity, fold change vs agonist alone; higher = enhanced NF-kB activity. The settings on record: cytotoxicity flag (confluency mask): not cytotoxic. In short, it runs like this: as §1
[3] abbreviates: agonist: ODN 1826 (TLR9) 0.5 ug/mL.
[4] abbreviates: agonist: Pam2CSK4 (TLR2/6) 0.1 ug/mL.
Setting [5] is: agonist: Pam3CSK4 (TLR2/1) 0.1 ug/mL.
The mark [6] stands for this setting: library stock concentration (final ~1000-fold dilution): 10 mM, agonist: Imiquimod (TLR7) […].
Where [7] appears, read: library stock concentration (final ~1000-fold dilution): 10 mM, agonist: MPLA (TLR4) […].
Setting [8] is: library stock concentration (final ~1000-fold dilution): 10 mM water, agonist: MPLA (TLR4) […].

Whole data set: some 2,900 compounds, median “NF-kB SEAP reporter activity, fold change vs agonist alone” near 0.99, cut for the highest 2% near 2.6. Only a selection was taken, and the highest values are over-represented in it overall.

For the compound `CC1(C(=O)O)CCC2(C)CCC3(C)C(=CC(=O)C4C5(C)CCC(OC6OC(C(=O)O)C(O)C(O)C6OC6OC(C(=O)O)C(O)C(O)C6O)C(C)(C)C5CCC43C)C2C1.N.N` (configuration not stated) (library stock concentration (final ~1000-fold dilution): 10 mM), the “NF-kB SEAP reporter activity” value with RAW-Dual [1] (agonist: LPS (TLR4) 0.1 ug/mL) came to 0.96; with RAW-Dual [1] (setting [3]), 0.88; in the assay with RAW-Dual [1] (setting [4]), 0.866; with RAW-Dual [1] (setting [5]) it was 1.15.

Regarding `CC1(C(=O)O)CCC2(C)CCC3(C)C(=CC(=O)C4C5(C)CCC(OC6OC(C(=O)O)C(O)C(O)C6OC6OC(C(=O)O)C(O)C(O)C6O)C(C)(C)C5CCC43C)C2C1.N.N` (configuration not stated), the “NF-kB SEAP reporter activity” value came out at 0.926 in the assay with RAW-Dual [2] (setting [6]) and 1.03 in the assay on RAW-Dual [2] (setting [7]).

Regarding `CC(C)n1nc(-c2ccc(NC(=O)Nc3cc(C(F)(F)F)ccc3F)cc2)c2c(N)ncnc21` (library stock concentration (final ~1000-fold dilution): 10 mM), the “NF-kB SEAP reporter activity” value in the assay on RAW-Dual [1] (agonist: LPS (TLR4) 0.1 ug/mL) amounted to 0.398; in the assay on RAW-Dual [1] (setting [3]), 0.196; with RAW-Dual [1] (setting [4]), 0.0706; in the assay with RAW-Dual [1] (setting [5]), 0.216.

In the case of `CC(C)n1nc(-c2ccc(NC(=O)Nc3cc(C(F)(F)F)ccc3F)cc2)c2c(N)ncnc21`, the “NF-kB SEAP reporter activity” value in the assay on RAW-Dual [2] (setting [6]) stood at 0.149; in the assay on RAW-Dual [2] (setting [7]) it was 0.261.

As to `CC(C)n1nc(-c2ccc3oc(N)nc3c2)c2c(N)ncnc21`, the “NF-kB SEAP reporter activity” value in the assay with RAW-Dual [2] (setting [6]) stood at 1.76; in the assay with RAW-Dual [2] (setting [7]), 2.1.

Consider `CC(C)n1nc(-c2cc3cc(O)ccc3[nH]2)c2c(N)ncnc21`, for which the entries for the “NF-kB SEAP reporter activity” value in the assay on RAW-Dual [2] (setting [6]) and in the assay with RAW-Dual [2] (setting [7]) were 0.933 and 0.941, respectively.

For `CC(C)n1nc(-c2ccc3oc(N)nc3c2)c2c(N)ncnc21` (library stock concentration (final ~1000-fold dilution): 10 mM), the “NF-kB SEAP reporter activity” value in the assay with RAW-Dual [1] (agonist: LPS (TLR4) 0.1 ug/mL) is 2.03; in the assay with RAW-Dual [1] (setting [3]), 1.69; with RAW-Dual [1] (setting [4]) it was 0.647; with RAW-Dual [1] (setting [5]), 0.973.

For `CC(C)n1nc(-c2cc3cc(O)ccc3[nH]2)c2c(N)ncnc21` (library stock concentration (final ~1000-fold dilution): 10 mM), the “NF-kB SEAP reporter activity” value in the assay on RAW-Dual [1] (agonist: LPS (TLR4) 0.1 ug/mL) was determined as 3.13; in the assay with RAW-Dual [1] (setting [3]), 0.998; in the assay with RAW-Dual [1] (setting [4]), 1.01; in the assay on RAW-Dual [1] (setting [5]), 0.904.

Consider `Cc1c(C(=O)Nc2ccc(N3CC(C)OC(C)C3)nc2)cccc1-c1ccc(OC(F)(F)F)cc1` (configuration not stated), for which the “NF-kB SEAP reporter activity” value in the assay with RAW-Dual [2] (setting [6]) turned out to be 0.808; with RAW-Dual [2] (setting [7]), 0.657.

With `Cc1c(C(=O)Nc2ccc(N3CC(C)OC(C)C3)nc2)cccc1-c1ccc(OC(F)(F)F)cc1` (configuration not stated) (library stock concentration (final ~1000-fold dilution): 10 mM), the “NF-kB SEAP reporter activity” value in the assay on RAW-Dual [1] (agonist: LPS (TLR4) 0.1 ug/mL) is 1.13; in the assay on RAW-Dual [1] (setting [3]) it was 1.35; in the assay with RAW-Dual [1] (setting [4]) it was 0.839; in the assay with RAW-Dual [1] (setting [5]), 1.12.

For the compound `N=C(N)NCCN1CCCCCCC1.O=S(=O)(O)O`, in the assay on RAW-Dual [2] (setting [8]), the “NF-kB SEAP reporter activity” value is 1.05.

Consider `N=C(N)NCCN1CCCCCCC1.O=S(=O)(O)O` (library stock concentration (final ~1000-fold dilution): 10 mM water), for which the “NF-kB SEAP reporter activity” value is 1.13 in the assay with RAW-Dual [1] (agonist: LPS (TLR4) 0.1 ug/mL), 1.05 in the assay on RAW-Dual [1] (setting [3]), 1.06 in the assay with RAW-Dual [1] (setting [4]) and 0.972 with RAW-Dual [1] (setting [5]).

For the compound `CC1CC(=O)Nc2cccc(-c3ccc4c(c3)c(-c3cnn(C)c3)nn4C)c2N1` (configuration not stated), the “NF-kB SEAP reporter activity” value in the assay with RAW-Dual [2] (setting [6]) worked out at 1.46; in the assay with RAW-Dual [2] (setting [7]), 2.15.

With `CC1CC(=O)Nc2cccc(-c3ccc4c(c3)c(-c3cnn(C)c3)nn4C)c2N1` (configuration not stated) (library stock concentration (final ~1000-fold dilution): 10 mM), the “NF-kB SEAP reporter activity” value in the assay with RAW-Dual [1] (agonist: LPS (TLR4) 0.1 ug/mL) was determined as 3.26; in the assay with RAW-Dual [1] (setting [3]) it was 2.08; in the assay with RAW-Dual [1] (setting [4]), 0.673; in the assay with RAW-Dual [1] (setting [5]) it was 1.28.

In the case of `Cc1nc[nH]c1CN1CCc2c(c3ccccc3n2C)C1=O.Cl`, the “NF-kB SEAP reporter activity” value in the assay on RAW-Dual [2] (library stock concentration (final ~1000-fold dilution): 2 mM water, agonist: MPLA (TLR4) […]) was 1.06.

Regarding `Cc1nc[nH]c1CN1CCc2c(c3ccccc3n2C)C1=O.Cl` (library stock concentration (final ~1000-fold dilution): 2 mM water), the “NF-kB SEAP reporter activity” value in the assay on RAW-Dual [1] (agonist: LPS (TLR4) 0.1 ug/mL) turned out to be 1.14; with RAW-Dual [1] (setting [3]) it was 1.09; in the assay with RAW-Dual [1] (setting [4]) it was 1.15; with RAW-Dual [1] (setting [5]), 0.961.

For `NC(CSCCCO)C(=O)O` (configuration not stated) (library stock concentration (final ~1000-fold dilution): 10 mM water), the “NF-kB SEAP reporter activity” value was found to be 1.11 in the assay on RAW-Dual [1] (agonist: LPS (TLR4) 0.1 ug/mL), 1.09 with RAW-Dual [1] (setting [3]), 1.22 with RAW-Dual [1] (setting [4]) and 1.09 in the assay on RAW-Dual [1] (setting [5]).

Turning to `NC(CSCCCO)C(=O)O` (configuration not stated), the “NF-kB SEAP reporter activity” value came to 0.937 in the assay on RAW-Dual [2] (library stock concentration (final ~1000-fold dilution): 10 mM water, agonist: Imiquimod (TLR7) […]) and 1.04 in the assay on RAW-Dual [2] (setting [8]).

(Values after the supplement of paper PMC10037445.)
